Assay [1] can be described thus: AP1 Signaling Pathway (AID 357).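 Further: ME-180 reporter cells stimulated with EGF at its EC50 level; on the % scale 0 is the no-effect control and ±100 the full control effect.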 Put shortly:
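Cells are seeded overnight, exposed to compound titrations and an EC50 level of EGF for 5 hours at 37 °C, then loaded with CCF4 dye for 2.5 hours. Beta-lactamase activity under the AP-1 element is read as a blue/green ratio.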

The target of assay [2] is Cytochrome P450 1A2 (Homo sapiens) (UniProt P05177). Description: p450-cyp1a2 (AID 410; calls by dose curve; further: potency means the concentration at half of the fitted maximal effect). In outline:
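Read-out is luminescence from luciferin produced by CYP1A2 demethylation of Luciferin-ME (100uM, at Km). Detection reagent stopped the 60 min NADPH-dependent reaction; signals were normalized to 57 uM furafylline.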

Assay [3] in a line: NFAT Signaling Pathway (AID 444).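 Further: carbachol stimulus at about its EC50 of 1 µM final; on the % scale 0 is the no-effect control and ±100 the full control effect.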 The settings on record: Jurkat NFAT-bla M1, carbachol, beta-lactamase ratio, 5 h. In outline: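 Read-out: CCF4 FRET ratio (460 nm/530 nm) after 1 h RT dye loading, used for %activity and AC50 from titration series. Cells: Jurkat NFAT-β-lactamase/M1 line, treated with compound plus 1 uM carbachol for 5 h, 37 °C.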
The target in assay [4] is Glucocorticoid receptor (Homo sapiens) (UniProt P04150). Kind of assay: GR-EFC Redistribution (AID 451; calls by dose curve; further: potency means the concentration at half of the fitted maximal effect). The settings on record: CHO-K1 GR-EFC translocation, beta-gal luminescence, 2 h. In outline:
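Translocation of GR-ED fusion to nuclear EA restores b-gal, read by luminescence after 1 h room-temperature detection. Engineered CHO-K1 biosensor cells, 1,000/well, exposed 2 h at 37 C to titrations up to 46 uM final.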

Assay [5] deals with Mitogen-activated protein kinase 10 (Mus musculus) (UniProt Q61831). Description: JNK3 AlphaScreen Assay (AID 530).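 Further: kinase came from lysate of stimulated human HepG2 cells; signal reports phosphorylation of biotinylated GST-cJun 1-79 at Ser73 with 10 µM ATP; on the % scale 0 is the no-effect control and ±100 the full control effect.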 In outline: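 Kinase buffer: 20 mM Tris-HCl pH 7.6, 10 mM MgCl2, 1 mM DTT, 0.1 mM Na3VO4, 0.01% Tween-20; ATP 10 uM. Substrate biotin-GST-cJun(1-79), enzyme from activated HepG2 lysates. Detection by Ser73 phospho-antibody AlphaScreen.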
Assay [6] deals with 3',5'-cyclic-AMP phosphodiesterase 4B (Homo sapiens) (UniProt Q07343). Kind of assay: qHTS Assay for Inhibitors of PDE-IV (AID 607; active means well fitted activation curve with a large enough effect in the main read-out, with a control signal flat, not every such curve was filed as active; further: % of control where 0% means no effect). Put shortly: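 Cell-based read-out of cAMP via a modified cyclic nucleotide-gated channel and membrane potential dye (535/590 nm) in HEK293 cells expressing PDE4 endogenously. Compounds tested up to 22.9 uM final; 100 uM RO 20-1724 reference.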
Chain of 3',5'-cyclic-AMP phosphodiesterase 4B (Homo sapiens) (Q07343 whole entry, looked up): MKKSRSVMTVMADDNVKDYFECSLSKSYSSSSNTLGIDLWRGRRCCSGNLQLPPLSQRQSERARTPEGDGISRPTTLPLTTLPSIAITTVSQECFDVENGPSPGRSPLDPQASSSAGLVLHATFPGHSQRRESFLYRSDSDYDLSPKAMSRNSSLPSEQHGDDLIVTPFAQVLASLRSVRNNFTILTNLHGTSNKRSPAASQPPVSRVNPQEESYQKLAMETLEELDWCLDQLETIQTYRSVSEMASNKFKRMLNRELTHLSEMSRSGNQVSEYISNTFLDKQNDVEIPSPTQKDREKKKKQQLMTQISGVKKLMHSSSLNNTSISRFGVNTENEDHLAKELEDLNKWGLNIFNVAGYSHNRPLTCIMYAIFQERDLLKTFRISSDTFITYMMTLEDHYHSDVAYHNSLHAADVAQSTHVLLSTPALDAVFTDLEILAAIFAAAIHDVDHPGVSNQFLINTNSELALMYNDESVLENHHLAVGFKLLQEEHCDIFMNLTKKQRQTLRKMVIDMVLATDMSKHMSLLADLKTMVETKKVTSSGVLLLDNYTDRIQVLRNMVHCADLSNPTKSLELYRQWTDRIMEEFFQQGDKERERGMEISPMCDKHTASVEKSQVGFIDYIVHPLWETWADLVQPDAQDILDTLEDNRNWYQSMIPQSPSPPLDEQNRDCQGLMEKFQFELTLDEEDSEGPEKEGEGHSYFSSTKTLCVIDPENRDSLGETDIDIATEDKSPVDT
Background: qHTS replaces the single test concentration by a dilution series.

Assay [7] addresses Cytochrome P450 2D6 (Homo sapiens) (UniProt P10635). Description: qHTS Assay for Inhibitors and Substrates of Cytochrome P450 2D6 (AID 891; active means well fitted curve in the direction sought with a large enough effect; an effect the other way counts as inactive or inconclusive; further: nearly all actives have a fitted effect of over 60% in size; further: potency means the concentration at half of the fitted maximal effect). Put shortly: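 Luminescent read-out of luciferin formed by 5 nM human CYP2D6 demethylating 30 uM Luciferin-ME EGE (Km level) over 60 min at room temperature after NADPH regeneration addition. Data normalized to full inhibition by 1.43 uM quinidine.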

A short description of assay [8]: qHTS Assay for Lipid Storage Modulators (AID 1519; calls by dose curve). Conditions: Drosophila S3 cells, BODIPY lipid droplet/cell ratio, laser cytometry, cells loaded with oleic acid; for activity change, negative = inhibition: at 57.5 µM (top of the series). Put shortly:
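Cells seeded at 5,000 per well were treated with compounds over a concentration series and loaded with oleic acid (400 uM, as added). Lipid droplet fluorescence (488 nm excitation, 500-530 nm channel) was read by laser-scanning cytometry and normalized to 20 uM Triacsin C.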

Assay [9] in a line: Primary qHTS for small molecule stabilizers of the endoplasmic reticulum resident proteome: Secreted ER Calcium Modulated Protein (SERCaMP) assay (AID 1508630; active means well fitted curve in the direction sought with a large enough effect; an effect the other way counts as inactive or inconclusive; further: on the % scale 0 is the no-effect control and ±100 the full control effect). Put shortly:
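The SH-SY5Y reporter protocol was run at 3 concentrations up to 38.3 uM (primary) or 11 concentrations (follow-up): 16 h compound, 100 nM thapsigargin for 4 h, then extracellular luciferase luminescence.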

For assay [10], the target named is Lysosomal acid glucosylceramidase (Homo sapiens) (UniProt P04062). Description: Glucocerebrosidase-p2 (AID 348; in the data active means potency below about 10 µM; further: potency means the concentration at half of the fitted maximal effect). Conditions: purified GBA, blue fluorogenic substrate, 40 min. Put shortly: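 Normal human glucocerebrosidase (0.2 nM) with blue fluorogenic substrate (80 uM final) in citrate/phosphate pH 5.9 with 10mM sodium taurocholate, 0.01% tween-20; 40 min RT, NaOH/glycine stop; fluorescence Ex 365/Em 440; AC50 from a titration from 0.6 nM upwards.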
Chain of Lysosomal acid glucosylceramidase (Homo sapiens) (P04062 whole entry, looked up): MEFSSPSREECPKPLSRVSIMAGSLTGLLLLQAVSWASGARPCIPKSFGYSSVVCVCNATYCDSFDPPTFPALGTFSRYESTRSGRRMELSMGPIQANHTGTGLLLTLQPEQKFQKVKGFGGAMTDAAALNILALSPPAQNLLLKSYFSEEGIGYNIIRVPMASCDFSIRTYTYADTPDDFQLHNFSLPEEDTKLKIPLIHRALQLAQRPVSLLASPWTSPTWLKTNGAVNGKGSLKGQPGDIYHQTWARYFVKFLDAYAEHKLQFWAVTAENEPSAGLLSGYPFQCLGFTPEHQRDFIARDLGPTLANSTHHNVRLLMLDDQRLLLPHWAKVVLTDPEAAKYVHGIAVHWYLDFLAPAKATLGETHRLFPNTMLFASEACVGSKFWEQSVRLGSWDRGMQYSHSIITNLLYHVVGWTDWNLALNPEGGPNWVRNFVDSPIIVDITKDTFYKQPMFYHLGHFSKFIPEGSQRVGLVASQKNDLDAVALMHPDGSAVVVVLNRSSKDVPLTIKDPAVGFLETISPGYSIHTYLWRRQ

The nature of assay [11]: Stat Signaling Pathway (AID 446). Put shortly: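 FRET read-out (405 nm excitation, 460/530 nm emission) of a beta-lactamase reporter under a STAT-inducible element in ME-180 cervical carcinoma cells. Cells with compound receive 40 pM IL-6 for 5 h. Values are normalised to AC90 stimulation and AC90 JAK-inhibitor controls.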
Assay [12] concerns the target Glucocorticoid receptor (Homo sapiens) (UniProt P04150). Description: GR-GFP Redistribution (AID 450;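 active means compounds whose dose series gives a full or clear partial fitted curve of increased nuclear translocation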; further: potency means the concentration at half of the fitted maximal effect). The settings on record: U2OS GR-GFP nuclear translocation, laser cytometry, 2 h.
The target in assay [13] is Cytochrome P450 3A4 (Homo sapiens) (UniProt P08684). Description: qHTS Assay for Inhibitors and Substrates of Cytochrome P450 3A4 (AID 884; active means well fitted curve in the direction sought with a large enough effect; an effect the other way counts as inactive or inconclusive; further: potency means the concentration at half of the fitted maximal effect; nearly all actives have a fitted effect of over 50% in size). Put shortly: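 Luminescent readout of luciferin produced by CYP3A4 (20 nM) dealkylation of Luciferin-PPXE, 25 uM (its KM). NADPH-driven reaction ran 60 min at RT after 10 min compound preincubation; data scaled to 57 uM ketoconazole as 100% inhibition.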
Chain of Cytochrome P450 3A4 (Homo sapiens) (P08684 whole entry, looked up): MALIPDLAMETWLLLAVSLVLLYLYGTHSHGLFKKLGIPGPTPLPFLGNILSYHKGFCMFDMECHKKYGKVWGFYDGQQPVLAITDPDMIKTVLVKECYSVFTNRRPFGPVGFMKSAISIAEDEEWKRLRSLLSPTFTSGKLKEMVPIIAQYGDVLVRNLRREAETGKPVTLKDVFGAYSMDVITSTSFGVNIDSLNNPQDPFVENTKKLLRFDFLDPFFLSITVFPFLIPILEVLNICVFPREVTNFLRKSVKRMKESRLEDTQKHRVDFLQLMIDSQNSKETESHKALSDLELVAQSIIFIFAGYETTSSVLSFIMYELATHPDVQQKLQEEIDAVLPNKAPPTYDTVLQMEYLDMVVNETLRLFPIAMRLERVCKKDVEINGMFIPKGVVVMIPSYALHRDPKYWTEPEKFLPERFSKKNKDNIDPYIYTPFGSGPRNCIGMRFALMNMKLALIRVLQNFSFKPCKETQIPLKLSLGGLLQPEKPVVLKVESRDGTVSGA

The target is the same in assay [14]. Kind of assay: qHTS Assay for Activators of Cytochrome P450 3A4 (AID 885; active means well fitted curve in the direction sought with a large enough effect; an effect the other way counts as inactive or inconclusive; further: nearly all actives have a fitted effect of over 65% in size). Put shortly: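 Luminescent readout of luciferin formed from 25 uM Luciferin-PPXE (KM level) by 20 nM CYP3A4 in 200 mM KPO4, with 60 min NADPH-driven reaction at room temperature after 10 min compound exposure. Ketoconazole (57 uM) defined 100% inhibition.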
Assay [15] concerns the target Ubiquitin carboxyl-terminal hydrolase 1 (Homo sapiens) (UniProt O94782). Kind of assay: Inhibitors of USP1/UAF1: Pilot qHTS (AID 504865; active means well fitted curve in the direction sought with a large enough effect; an effect the other way counts as inactive or inconclusive;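 further: rhodamine fluorescence freed from ubiquitin-rhodamine substrate followed over time; top concentration of the series differs between compounds; on the % scale 0 is the no-effect control and ±100 the full control effect; nearly all actives have a fitted effect of over 35% in size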). Put shortly:
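USP1/UAF1 complex (1nM) preincubated with compound 15 min at room temperature, then Ub-Rho substrate (150nM final) added. Fluorescence read kinetically at 480/540 nm, 6 reads every 60 seconds. Buffer: 50mM HEPES pH 7.8, 0.5mM EDTA, 0.1 mg/ml BSA, 1mM TCEP, 0.01% Tween-20.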

A short description of assay [16]: qHTS Assay for Identification of Small Molecule Agonists for Hypoxia Response Element Signaling Pathway (AID 914; active means well fitted activation curve with a large enough effect in the signal ratio, with a control signal flat, not every such curve was filed as active; the % refers to the signal ratio; further: % of control where 0% means no effect). Conditions: ME-180 HRE-bla reporter, beta-lactamase ratio, CoCl2, 17 h; activation: stronger effect = higher value. In outline: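 ME-180 cells carrying an HRE-driven beta-lactamase reporter were treated with compounds in a titration series plus an EC50 level of CoCl2 for 17 h at 37 degrees Celsius; CCF4 readout as the 460nm/530nm ratio gave AC50 values.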

Assay [17] addresses Cytochrome P450 2C9 (Homo sapiens) (UniProt P11712). Kind of assay: qHTS Assay for Inhibitors and Substrates of Cytochrome P450 2C9 (AID 883; active means well fitted curve in the direction sought with a large enough effect; an effect the other way counts as inactive or inconclusive; further: on the % scale 0 is the no-effect control and ±100 the full control effect; nearly all actives have a fitted effect of over 60% in size). In outline: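 Turnover of Luciferin-H (100uM, KM) by 10nM human CYP2C9 was measured over 60 min at 37C with NADPH regeneration; inhibitors and some substrates reduce luminescence. Data normalized to sulphaphenazole 57uM.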
In assay [18] the test system is HIV-1 nucleocapsid protein NCp7 (binding to TG oligonucleotide). Kind of assay: HIV Nucleocapsid (AID 346; call rule not given here;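 further: potency means the concentration at half of the fitted maximal effect; potency is for inhibitors that block NC binding and lower polarization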). The settings on record: HIV-1 NC / fluorescein-TGTGTGTG probe, fluorescence polarization. In outline:
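HIV-1 NC (100 nM) binding to fluorescein-labelled ssDNA TG4xF (10 nM) in Hepes pH 7.5, 250mM NaCl, 1uM ZnCl2, TCEP and 2-mercaptoethanol; compounds pin-transferred, 1 hr room temperature, fluorescence polarization read on CCD imager.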

[19] abbreviates: measured here: cell count channel max response.
Setting [20] is: measured here: lipid channel max response.

These results are taken from PubChem BioAssay (NCATS).

Records with an inconclusive call do not appear. Active and inactive are the calls of the source. Unless noted, the call rests on the fitted dose curve; in most records, active means well fitted curve in either direction with a large enough effect (not every such curve was filed as active); inconclusive means small, poorly fitted or top-dose-only effect, or another doubt; inactive means flat fitted curve, though single readings scatter. Bounds are passed on as bounds.

Chain of Glucocorticoid receptor (Homo sapiens) (P04150 whole entry, looked up, the tested form may be a part): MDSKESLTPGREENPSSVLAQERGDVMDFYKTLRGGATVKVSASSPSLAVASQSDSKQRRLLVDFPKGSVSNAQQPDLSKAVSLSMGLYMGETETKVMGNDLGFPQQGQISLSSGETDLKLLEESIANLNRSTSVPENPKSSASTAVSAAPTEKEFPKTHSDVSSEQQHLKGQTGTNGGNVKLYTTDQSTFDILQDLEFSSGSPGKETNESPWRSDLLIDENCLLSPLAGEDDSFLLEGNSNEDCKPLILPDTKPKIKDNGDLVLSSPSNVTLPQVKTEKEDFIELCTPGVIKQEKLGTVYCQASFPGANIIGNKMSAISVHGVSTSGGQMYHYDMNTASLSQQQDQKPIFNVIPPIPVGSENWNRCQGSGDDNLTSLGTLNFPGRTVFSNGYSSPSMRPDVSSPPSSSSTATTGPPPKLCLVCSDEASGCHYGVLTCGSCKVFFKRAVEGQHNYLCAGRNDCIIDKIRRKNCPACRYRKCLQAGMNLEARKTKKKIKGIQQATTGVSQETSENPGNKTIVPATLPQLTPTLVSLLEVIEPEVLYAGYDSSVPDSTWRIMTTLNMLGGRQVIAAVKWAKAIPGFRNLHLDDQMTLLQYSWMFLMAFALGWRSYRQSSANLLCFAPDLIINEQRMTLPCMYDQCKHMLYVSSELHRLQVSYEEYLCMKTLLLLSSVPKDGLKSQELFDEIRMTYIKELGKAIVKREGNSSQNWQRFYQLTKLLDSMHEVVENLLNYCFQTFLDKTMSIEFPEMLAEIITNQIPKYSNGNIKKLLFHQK
Chain of Cytochrome P450 1A2 (Homo sapiens) (P05177 whole entry, looked up): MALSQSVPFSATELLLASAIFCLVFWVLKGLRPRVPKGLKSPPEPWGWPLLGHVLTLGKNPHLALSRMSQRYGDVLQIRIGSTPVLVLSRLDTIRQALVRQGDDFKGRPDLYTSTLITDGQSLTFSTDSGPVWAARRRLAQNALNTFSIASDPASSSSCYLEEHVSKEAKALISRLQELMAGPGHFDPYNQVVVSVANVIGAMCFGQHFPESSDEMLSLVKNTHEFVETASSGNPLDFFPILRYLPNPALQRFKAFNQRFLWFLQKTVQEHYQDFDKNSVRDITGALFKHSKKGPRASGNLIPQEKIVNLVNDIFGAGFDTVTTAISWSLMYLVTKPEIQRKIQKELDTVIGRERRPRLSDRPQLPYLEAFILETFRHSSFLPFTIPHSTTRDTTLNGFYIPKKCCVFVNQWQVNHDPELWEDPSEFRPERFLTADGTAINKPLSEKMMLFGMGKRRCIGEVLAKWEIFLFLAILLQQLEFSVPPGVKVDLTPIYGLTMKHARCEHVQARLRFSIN
Chain of Cytochrome P450 2D6 (Homo sapiens) (P10635 whole entry, looked up): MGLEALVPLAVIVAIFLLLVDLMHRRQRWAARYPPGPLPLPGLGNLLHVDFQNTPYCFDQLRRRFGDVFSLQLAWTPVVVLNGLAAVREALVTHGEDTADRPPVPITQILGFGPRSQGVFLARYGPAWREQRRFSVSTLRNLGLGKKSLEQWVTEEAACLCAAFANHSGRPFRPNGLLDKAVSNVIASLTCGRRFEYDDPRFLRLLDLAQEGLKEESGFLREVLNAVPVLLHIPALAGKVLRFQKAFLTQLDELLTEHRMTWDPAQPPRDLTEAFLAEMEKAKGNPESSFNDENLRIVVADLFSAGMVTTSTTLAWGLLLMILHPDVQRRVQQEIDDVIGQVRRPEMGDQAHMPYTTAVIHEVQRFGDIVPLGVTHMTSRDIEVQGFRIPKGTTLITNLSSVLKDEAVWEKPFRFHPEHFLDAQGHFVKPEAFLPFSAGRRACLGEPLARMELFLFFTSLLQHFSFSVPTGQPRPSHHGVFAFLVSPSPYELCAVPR
Chain of Cytochrome P450 2C9 (Homo sapiens) (P11712 whole entry, looked up): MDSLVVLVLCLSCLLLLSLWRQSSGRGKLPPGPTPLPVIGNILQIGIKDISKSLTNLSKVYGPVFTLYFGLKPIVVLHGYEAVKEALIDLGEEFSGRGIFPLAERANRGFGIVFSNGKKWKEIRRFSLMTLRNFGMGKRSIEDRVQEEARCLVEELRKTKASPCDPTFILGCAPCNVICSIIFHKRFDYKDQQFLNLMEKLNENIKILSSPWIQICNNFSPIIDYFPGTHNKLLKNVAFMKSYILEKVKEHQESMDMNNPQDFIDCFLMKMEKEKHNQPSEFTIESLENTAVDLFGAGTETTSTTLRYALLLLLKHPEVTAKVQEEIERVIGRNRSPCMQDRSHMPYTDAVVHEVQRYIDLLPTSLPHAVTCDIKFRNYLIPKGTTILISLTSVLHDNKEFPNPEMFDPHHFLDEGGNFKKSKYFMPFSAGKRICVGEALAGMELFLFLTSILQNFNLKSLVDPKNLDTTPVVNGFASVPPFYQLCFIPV
Chain of Ubiquitin carboxyl-terminal hydrolase 1 (Homo sapiens) (O94782 whole entry, looked up): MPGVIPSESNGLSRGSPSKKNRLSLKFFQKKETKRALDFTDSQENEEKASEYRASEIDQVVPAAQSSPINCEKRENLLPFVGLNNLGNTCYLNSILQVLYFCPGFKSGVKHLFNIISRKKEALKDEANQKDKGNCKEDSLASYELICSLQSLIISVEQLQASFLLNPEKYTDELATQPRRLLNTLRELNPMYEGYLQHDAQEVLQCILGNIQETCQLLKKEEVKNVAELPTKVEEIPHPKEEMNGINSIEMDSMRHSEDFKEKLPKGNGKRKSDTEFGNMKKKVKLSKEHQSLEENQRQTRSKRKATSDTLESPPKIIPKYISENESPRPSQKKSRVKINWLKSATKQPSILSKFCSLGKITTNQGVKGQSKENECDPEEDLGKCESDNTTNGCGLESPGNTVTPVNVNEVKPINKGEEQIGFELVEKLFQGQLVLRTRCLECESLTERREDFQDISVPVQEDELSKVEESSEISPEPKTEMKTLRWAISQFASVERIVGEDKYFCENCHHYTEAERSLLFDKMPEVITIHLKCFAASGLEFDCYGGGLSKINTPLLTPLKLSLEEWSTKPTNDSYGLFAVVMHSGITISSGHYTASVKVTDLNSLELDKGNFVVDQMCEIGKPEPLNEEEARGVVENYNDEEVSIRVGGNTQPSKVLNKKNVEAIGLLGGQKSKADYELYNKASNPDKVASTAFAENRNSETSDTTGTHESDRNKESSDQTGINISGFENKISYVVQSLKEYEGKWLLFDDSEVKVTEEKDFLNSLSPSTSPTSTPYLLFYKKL

As for `CC(C)CN1CCC2(CC1)CCN(S(C)(=O)=O)CC2`, the outcome in assay [1], in assay [5] and in [9] was inactive. The Potency entry in assay [2] and in assay [6] was “inactive” each time. Besides, the activity change, negative = inhibition was 6.76% (inactive) in assay [3] (at 7.69 µM (top of the series)) and -1.49% (inactive) in assay [8]. Also, the values for the Potency in assay [4] and in assay [7] were > 46 µM (inactive) and 0.794 µM (active), respectively. Moreover, the max response in assay [8] (setting [19]) is -15.1%; in assay [8] (setting [20]), -17.2%.

For `Clc1ccccc1-c1cncnc1NCCc1cnc[nH]1`, the Potency is > 11.4 µM (inactive) in assay [10]; 1.58 µM (active) in assay [2]; > 46 µM (inactive) in assay [12]; > 46 µM (inactive) in assay [4]; 0.501 µM (active) in assay [13]; 3.98 µM (active) in assay [7]. Also, the compound was called inactive in [1], in assay [11], in assay [5] and in assay [9]. The activity change, negative = inhibition in assay [3] (at 7.69 µM (top of the series)) is -21.6% (inactive). Further, the Potency result in assay [6], in [14] and in [15] was “inactive” each time.

Take `CCc1c(C(=O)OC)ncc2[nH]c3cc(OC)c(OC)cc3c12`: the activity change, negative = inhibition in assay [3] (at 38 µM (top of the series)) is -26.6% (inactive). For the same compound, the Potency in [12] and in [4] was > 46 µM (inactive) each time. Besides, the result in assay [5] and in [9] was inactive. The Potency result in [6] and in assay [14] was “inactive” throughout.

Take `c1ccc(CN2CC[C@@]3(CCCNC3)C2)cc1`: the Potency is > 11.4 µM (inactive) in assay [10] and > 46 µM (inactive) in assay [4]. Moreover, the outcome in assay [1], in [11], in assay [5] and in [9] was inactive. In addition, the activity change, negative = inhibition was 2.89% (inactive) in assay [3] (at 7.69 µM (top of the series)) and 3.83% (inactive) in assay [8]. Also, the Potency entry in assay [14] is “inactive”. The activation in assay [16] was 10.9% (inactive). Moreover, the max response came to 8.29% in assay [8] (setting [19]) and 14.7% in [8] (setting [20]).

On to `O=C(Nc1cccc(F)c1)N1CC[C@@]2(CCCN(C(=O)Oc3ccccc3)C2)C1`, for which the Potency in [10] is > 11.4 µM (inactive); in assay [4], > 46 µM (inactive). Further, the compound was classed as inactive in assay [1], in [11], in assay [5] and in assay [9]. For the same compound, the activity change, negative = inhibition in assay [3] (at 7.69 µM (top of the series)) was -6.58% (inactive); in [8] it was 7.1% (inactive). Further, in assay [14], the Potency result was “inactive”. Moreover, the max response was found to be 6.61% in assay [8] (setting [19]) and 19.8% in assay [8] (setting [20]).

In the case of `CN1CCCC2(CCN(C(=O)c3ccncc3)CC2)C1`, the call in [1], in assay [11], in assay [5] and in assay [9] was inactive. The activity change, negative = inhibition was -16.6% (inactive) in [3] (at 7.69 µM (top of the series)) and 2.07% (inactive) in assay [8]. The Potency in [4] was > 46 µM (inactive). Also, the Potency result in assay [6] and in [17] was “inactive” in each case. Further, the max response amounted to 15.5% in assay [8] (setting [19]) and 19.9% in assay [8] (setting [20]).

Consider `COc1ccc(NC(=O)N2CC3(CCN(C(=O)Oc4ccccc4)CC3)C2)cc1`, for which the Potency in [18] was > 20 µM (inactive); in [10], > 11.4 µM (inactive); in assay [4], > 46 µM (inactive). The result in assay [1], in [11], in assay [5] and in [9] was inactive. The activity change, negative = inhibition in assay [3] (at 7.69 µM (top of the series)) is 3.27% (inactive). Moreover, the Potency entry in assay [6] was “inactive”.

Turning to `N#Cc1cccc(NC(=O)N2CC[C@@]3(CCCN(C(=O)Oc4ccccc4)C3)C2)c1`, the results for the Potency in assay [10] and in assay [4] were > 11.4 µM (inactive) and > 46 µM (inactive), respectively. The call in assay [1], in assay [11], in assay [5] and in [9] was inactive. The Potency entry in assay [2], in assay [6], in [17], in assay [14] and in assay [7] was “inactive” in each case. In addition, in [3] (at 7.69 µM (top of the series)), the activity change, negative = inhibition is -14.8% (inactive).
